Reference: PubChem BioAssay AID1159580 (chemical genetic matrix, 2015)
Several values for one entry are separate records, joined by “and”; a condition that tells them apart may be missing. Equal entries are not always repeated. About 2,000 (36%) of roughly 5,500 compounds were called active. Roughly 18% stayed inconclusive and do not appear here. No stated cut-off is given here; in the data, active means normalized growth mostly below about 0.91 (no sharp cut-off); inconclusive means no clear call, values can overlap the other calls; inactive means mostly above about 0.92. This is one part of the list.

Experiment: chemical genetic growth profiling, strain panel (AID 1159580);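 further: tested at 20 µM; growth read once vehicle control cultures reached saturation at 30 °C; 1 = growth at the plate median or of vehicle wells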
Settings: S. cerevisiae deletion strains, growth OD

Measured: normalized growth

CC(C)CCCC(C)C1CCC2C3=CC[C@H]4C[C@@H](O)CC[C@]4(C)C3CC[C@@]21C (some centres not stated)
active: locus YDR137W, strain rgp1, stronger effect = lower value 0.823 | locus YGL253W, strain hxk2, stronger effect = lower value 0.909
inactive: locus YAL021C, strain ccr4, stronger effect = lower value 0.965 | locus YAL026C, strain drs2, stronger effect = lower value 0.965 | locus YAL030W, strain snc1, stronger effect = lower value 0.985 | locus YBL061C, strain skt5, stronger effect = lower value 0.991 | locus YBR009C, strain hhf1, stronger effect = lower value 1.02 | locus YBR021W, strain FUR4, stronger effect = lower value 1.02 | locus YBR023C, strain chs3, stronger effect = lower value 0.961 | locus YBR171W, strain sec66, stronger effect = lower value 0.968 | locus YBR229C, strain ROT2, stronger effect = lower value 1.02 | locus YBR231C, strain swc5, stronger effect = lower value 0.967 | locus YBR279W, strain paf1, stronger effect = lower value 0.991 | locus YCL011C, strain gbp2, stronger effect = lower value 0.974 | locus YCL016C, strain dcc1, stronger effect = lower value 0.979 | locus YCL029C, strain bik1, stronger effect = lower value 0.994 | locus YCL061C, strain MRC1, stronger effect = lower value 0.986 | locus YCL069W, strain vba3, stronger effect = lower value 0.989 | locus YCR088W, strain abp1, stronger effect = lower value 0.983 | locus YDL005C, strain med2, stronger effect = lower value 0.997 | locus YDL035C, strain GPR1, stronger effect = lower value 0.996 | locus YDL040C, strain nat1, stronger effect = lower value 0.965 | locus YDL074C, strain BRE1, stronger effect = lower value 0.965 | locus YDL101C, strain DUN1, stronger effect = lower value 1.02 | locus YDL185W, strain tfp1, stronger effect = lower value 1 | locus YDL192W, strain arf1, stronger effect = lower value 0.981 | locus YDR001C, strain nth1, stronger effect = lower value 0.985 | locus YDR069C, strain doa4, stronger effect = lower value 0.98 | locus YDR101C, strain arx1, stronger effect = lower value 0.988 | locus YDR150W, strain NUM1, stronger effect = lower value 1.04 | locus YDR159W, strain sac3, stronger effect = lower value 1.01 | locus YDR162C, strain NBP2, stronger effect = lower value 0.958 | locus YDR195W, strain ref2 1.03 | locus YDR297W, strain sur2, stronger effect = lower value 0.975 | locus YDR318W, strain mcm21, stronger effect = lower value 1.01 | locus YDR334W, strain swr1, stronger effect = lower value 0.948 | locus YDR335W, strain msn5, stronger effect = lower value 0.967 | locus YDR388W, stronger effect = lower value 0.994 | locus YDR392W, strain spt3, stronger effect = lower value 0.863 | locus YDR502C, strain sam2, stronger effect = lower value 0.977 | locus YEL003W, strain gim4, stronger effect = lower value 0.976 | locus YEL037C, strain rad23, stronger effect = lower value 0.975 | locus YEL061C, strain CIN8 (second series), stronger effect = lower value 0.978 | locus YEL061C, strain CIN8, stronger effect = lower value 1.01 | locus YER015W, strain faa2, stronger effect = lower value 0.985 | locus YER016W, strain bim1, stronger effect = lower value 0.998 | locus YER110C, stronger effect = lower value 0.985 | locus YER111C, strain swi4, stronger effect = lower value 0.977 | locus YER155C, strain BEM2 (second series), stronger effect = lower value 0.973 | locus YER155C, strain BEM2, stronger effect = lower value 1.01 | locus YER167W, strain BCK2, stronger effect = lower value 1.06 | locus YFR010W, strain ubp6, stronger effect = lower value 0.983 | locus YGL078C, strain dbp3, stronger effect = lower value 0.982 | locus YGL086W, strain mad1, stronger effect = lower value 0.996 | locus YGL167C, strain pmr1, stronger effect = lower value 0.98 | locus YGL173C, strain kem1, stronger effect = lower value 0.968 | locus YGL227W, strain vid30, stronger effect = lower value 0.991 | locus YGL240W, strain doc1, stronger effect = lower value 0.984 | locus YGL248W, strain PDE1, stronger effect = lower value 1.03 | locus YGR135W, strain pre9, stronger effect = lower value 0.982 | locus YGR252W, strain gcn5, stronger effect = lower value 0.944 | locus YHR013C, strain ard1, stronger effect = lower value 0.957 | locus YHR027C, strain rpn1, stronger effect = lower value 0.973 | locus YHR030C, strain SLT2, stronger effect = lower value 1.01 and 0.993 | locus YHR079C, strain IRE1 (second series), stronger effect = lower value 1 | locus YHR079C, strain IRE1, stronger effect = lower value 1.02 | locus YHR094C, strain hxt1, stronger effect = lower value 0.988 | locus YHR129C, strain ARP1, stronger effect = lower value 1.01 | locus YHR142W, strain chs7, stronger effect = lower value 0.886 | locus YHR200W, strain rpn10, stronger effect = lower value 1.01 | locus YIL066C, strain RNR3, stronger effect = lower value 1.03 | locus YIL073C, strain SPO22, stronger effect = lower value 1.05 | locus YIL125W, strain kgd1, stronger effect = lower value 0.999 | locus YIR030C, strain dcg1, stronger effect = lower value 0.994 | locus YJL092W, strain hpr5, stronger effect = lower value 0.976 | locus YJL095W, strain BCK1 (second series), stronger effect = lower value 0.991 | locus YJL095W, strain BCK1, stronger effect = lower value 0.946 and 1 | locus YJL115W, strain asf1, stronger effect = lower value 0.966 | locus YJL129C, strain trk1, stronger effect = lower value 0.905 | locus YJL134W, strain LCB3, stronger effect = lower value 0.989 | locus YJL154C, strain vps35, stronger effect = lower value 0.995 | locus YJL164C, strain tpk1, stronger effect = lower value 0.956 | locus YJL166W, strain qcr8, stronger effect = lower value 0.971 | locus YJL168C, strain set2, stronger effect = lower value 0.995 | locus YJL187C, strain SWE1 (second series), stronger effect = lower value 0.994 | locus YJL187C, strain SWE1, stronger effect = lower value 0.985 | locus YJR043C, strain POL32, stronger effect = lower value 1.05
